According to PubChem BioAssay (NCATS):
Several values for one entry are separate records, joined by “and”; a condition that tells them apart may be missing. Equal values may be shown once. Results filed as inconclusive are left out. Activity calls are given as the source filed them. Unless noted, the call rests on the fitted dose curve; in most records, active means well fitted curve in the direction sought with a large enough effect; inconclusive means small, poorly fitted or top-dose-only effect, or another doubt; inactive means no such curve, though single readings can be large; an effect the other way counts as inactive or inconclusive.

What was measured:
[1] = qHTS assay for small molecule antagonists of peroxisome proliferator-activated receptor delta signaling (AID 588535); conditions: HEK293T PPARd-UAS-bla, beta-lactamase FRET ratio, 18 h; 460 nm channel;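 further: cells co-treated with a PPAR-delta agonist as stimulator during compound exposure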
How it was run: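 GeneBLAzer PPAR-delta-UAS-bla HEK293T cells in medium with 2% charcoal/dextran FBS were preincubated 5 hrs at 37 C, then given compounds, incubated 18 hrs at 37 C, and read by CCF4 beta-lactamase fluorescence; IC50 from Hill fits.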

[2] = biological target: Peroxisome proliferator-activated receptor gamma (Homo sapiens) (UniProt P37231); assay: qHTS assay for small molecule agonists of peroxisome proliferator-activated receptor gamma signaling (AID 588536; active means well fitted curve in the direction sought with a large enough effect in the signal ratio, with a control signal flat, not every such curve was filed as active; the % refers to the signal ratio;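 further: 0% = DMSO basal wells and 100% = rosiglitazone at 2 µM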); conditions: HEK293 PPARg-UAS-bla, beta-lactamase ratio, 16 h, percent of rosiglitazone response, DMSO as zero; series mostly up to 76.7 µM
How it was run: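 GeneBLAzer PPAR-gamma-UAS-bla HEK293 cells in 1% charcoal/dextran-treated FBS medium were treated 16 h at 37 C with compounds. Beta-lactamase activity was read by CCF4 ratio (460/530 nm). Response was normalized to 2 uM rosiglitazone (100%) and DMSO, then Hill-fitted for EC50 and efficacy.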

[3] = biological target: Peroxisome proliferator-activated receptor gamma (Homo sapiens) (UniProt P37231); assay: qHTS assay for small molecule antagonists of peroxisome proliferator-activated receptor gamma signaling (AID 588537; active means well fitted inhibition curve with a large enough effect in the signal ratio, with a control signal flat, not every such curve was filed as active; the % refers to the signal ratio;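 further: reporter cells co-stimulated with 50 nM rosiglitazone agonist during compound treatment; % of control where 0% means no effect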); conditions: HEK293 PPARg-UAS-bla, beta-lactamase ratio, antagonist mode; series mostly up to 76.8 µM
How it was run: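 PPAR-gamma-UAS-bla HEK293 cells (3000/well, 1% charcoal/dextran-stripped FBS) were preincubated 6-6.5 h at 37 C, given titrated compounds, then stimulated with 50 nM rosiglitazone for 16 h. Beta-lactamase activity was read with CCF4 dye; IC50 came from Hill fits.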

[4] = qHTS assay for small molecule agonists of retinoid X receptor alpha signaling (AID 588544; calls by dose curve;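 on activation: 0% = DMSO basal wells and 100% = reference agonist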); conditions: HEK293T RXRa-UAS-bla, beta-lactamase reporter, 18 h; 530 nm emission
[5] = biological target: Retinoic acid receptor RXR-alpha (Homo sapiens) (UniProt P19793); assay: as above; conditions: HEK293T RXRa-UAS-bla, beta-lactamase reporter, 18 h; series mostly up to 76.7 µM
[6] = biological target: Thyroid hormone receptor beta (Homo sapiens) (UniProt P10828); assay: qHTS assay for small molecule agonists of thyroid hormone receptor beta signaling (AID 588545; calls by dose curve); conditions: TR-UAS-bla GripTite HEK 293, beta-lactamase ratio, agonist mode, 18 h; series mostly up to 76.7 µM
How it was run: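 In this cell-based screen, titrated compounds act on HEK 293 cells held in medium with 2% charcoal/dextran FBS, NEAA and pyruvate for 18 hrs at 37 C. Responses are expressed relative to T3 (10 nM) as 100% and basal DMSO as 0%.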

[7] = qHTS assay for small molecule antagonists of retinoid X receptor alpha signaling (AID 588546; active means well fitted inhibition curve with a large enough effect in the signal ratio, with a control signal flat, not every such curve was filed as active; the % refers to the signal ratio;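 further: cells stimulated with 9-cis-retinoic acid as agonist; on the % scale 0 is the no-effect control and ±100 the full control effect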); conditions: HEK293T RXRa-UAS-bla, beta-lactamase ratio, antagonist mode; measured here: W530 green channel, cytotoxicity proxy
How it was run: (§1)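 Beta-lactamase reporter inhibition, read as CCF4 fluorescence ratio (ex 405, em 460/530 nm) after 2 h at RT. HEK293T UAS-bla cells, 2500/well, were stimulated with 9-cis-RA at 500 or 100 nM final alongside test compound for 18 h at 37 C.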

[8] = biological target: Retinoic acid receptor RXR-alpha (Homo sapiens) (UniProt P19793); assay: as above; conditions: HEK293T RXRa-UAS-bla, beta-lactamase ratio, antagonist mode
How it was run: as §1

[9] = qHTS assay for small molecule activators of the p53 signaling pathway (AID 651743; active means well fitted activation curve with a large enough effect in the signal ratio, not every such curve was filed as active; the % refers to the signal ratio; further: % of control where 0% means no effect); conditions: HCT-116 p53RE-bla, beta-lactamase FRET ratio, 16 h; activation: stronger effect = higher value
How it was run: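 p53RE-bla HCT-116 cells with a stably integrated beta-lactamase reporter under p53 response elements were plated, rested 5 hours at 37 C/5% CO2, then exposed to compounds in DMSO for 16 hours at 37 C. LiveBLAzer B/G FRET substrate was read after 2 hours at room temperature.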

[10] = qHTS assay for small molecule activators of the nuclear factor-kappa B (NF-kB) signaling pathway (AID 651749; active means well fitted activation curve with a large enough effect in the signal ratio; the % refers to the signal ratio; further: % of control where 0% means no effect); conditions: NF-kB-bla ME-180 cells, beta-lactamase FRET ratio, 16 h; activation: stronger effect = higher value
How it was run: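 ME-180 cells stably carrying a beta-lactamase reporter under an NF-kB response element were exposed to compound or DMSO vehicle for 16 hr at 37C, 5% CO2. Pathway activation was read by FRET, since reporter expression disrupts FRET.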

[11] = qHTS assay for environmental chemicals that activate the Aryl hydrocarbon Receptor (AhR) signaling pathway (AID 651777); conditions: 1A2-DRE human hepatoma cells, luciferase, 24 h; activation: stronger effect = higher value; further: % of control where 0% means no effect; nearly all actives have a fitted effect of over 15% in size
How it was run: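 Human hepatoma 1A2-DRE cells stably carrying a DRE/CYP1A2 promoter–luciferase reporter, 1,200 cells/well, exposed to compound 24 hr at 37 C. Luciferase read by One-Glo luminescence after 30 min at room temperature; increased signal marks AhR activation.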

[12] = biological target: Peroxisome proliferator-activated receptor alpha (Homo sapiens) (UniProt Q07869); assay: qHTS assay for small molecule agonists of the peroxisome proliferator-activated receptor alpha (PPARalpha) signaling pathway (AID 651778); conditions: PathHunter PPARalpha complementation, chemiluminescence, 6 h; max response: stronger effect = higher value; further: % of control where 0% means no effect
How it was run: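 Cells plated at 2,000/well and held overnight at 37 C, 5% CO2, then compound added by pin tool for 6 hr; after PathHunter detection reagent and 60 min at room temperature, chemiluminescence from enzyme complementation was read.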

[13] = qHTS assay for small molecule agonists of the antioxidant response element (ARE) signaling pathway measured by Nrf2-dependant transcriptional activity (AID 720636; active means well fitted curve in the direction sought with a large enough effect in the repeat runs; an effect the other way counts as inactive or inconclusive; further: % of control where 0% means no effect); conditions: ARE-luc HepG2, Nrf2 luciferase reporter, 16 h; series mostly up to 92.4 µM
How it was run: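 ARE-luc HepG2 cells carrying an Nrf2-responsive luciferase reporter, in medium with 1% dialyzed FBS, exposed to compound for 16 hr at 37 C, 5% CO2. Luminescence read 30 min after ONE-Glo addition.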

[14] = qHTS assay for cell viability of HEK293 cells (AID 743288); conditions: ATP luminescence (CellTiter-Glo), 18 h; max response: stronger effect = lower value; further: on the % scale 0 is the no-effect control and ±100 the full control effect; nearly all actives have a fitted effect of over 50% in size
How it was run: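 The Tox21 protocol used parental HEK293 cells treated for 18 h at 37 C with compounds delivered by pintool; ATP-coupled luminescence after 30 min at room temperature gave viability.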

[15] = qHTS assay for cell viability of the p53RE-bla HCT-116 cell line (AID 743292); conditions: p53RE-bla HCT-116 viability, ATP luminescence, 16 h; series mostly up to 95 µM; further: nearly all actives have a fitted effect of over 55% in size; further: potency means the concentration at half of the fitted maximal effect
How it was run: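 CellSensor p53RE-bla HCT-116 cells (4,000/well) pre-incubated 5 h at 37 C, then exposed to compounds in DMSO for 16 h at 37 C. Viability read as ATP content by CellTiter-Glo luminescence after 30 min at room temperature.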

[16] = biological target: Nuclear receptor subfamily 1 group I member 2 (Rattus norvegicus) (UniProt Q9R1A7); assay: qHTS assay for small molecule activators of the rat pregnane X receptor (rPXR) signaling pathway (AID 651751; call rule not given here; further: 0% is about no effect); conditions: rPXR reporter cells, luciferase (One-Glo), 24 h
[17] = biological target: Glucocorticoid receptor (Homo sapiens) (UniProt P04150); assay: qHTS assay for small molecule agonists of glucocorticoid receptor signaling (AID 588532; active means well fitted curve in the direction sought with a large enough effect in the signal ratio, with a control signal flat; the % refers to the signal ratio;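 further: 100% = dexamethasone at 0.1 µM and 0% = DMSO only wells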); conditions: HeLa MMTV-bla, beta-lactamase ratio, agonist, 18 h; stronger effect = higher value; percent of dexamethasone control, DMSO zero
How it was run: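 MMTV-bla HeLa, beta-lactamase reporter; medium with 1% charcoal/dextran-stripped FBS; cpds up to 92 uM, 18 h, 37 C; CCF4 readout 460/530 nm; Hill fit → EC50, efficacy vs 0.1 uM dexamethasone = 100%.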

[18] = qHTS assay for small molecule agonists of the antioxidant response element (ARE) signaling pathway measured by Nrf2-dependant transcriptional activity - cell viability counter screen (AID 720653; active means well fitted curve in the direction sought with a large enough effect in the repeat runs; an effect the other way counts as inactive or inconclusive; further: on the % scale 0 is the no-effect control and ±100 the full control effect); conditions: ARE-bla HepG2 viability, CellTiter-Glo ATP luminescence, 16 h; max response: stronger effect = lower value
How it was run: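 ARE-bla HepG2 cells (2,000/well) rested 5 hrs at 37C/5% CO2, then exposed to compounds in DMSO for 16 hrs. Viability was read in the same wells as intracellular ATP by luminescence, 30 min at room temperature after reagent addition.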

[19] = qHTS assay for small molecule activators of the human pregnane X receptor (PXR) signaling pathway (AID 720659; call rule not given here; further: 0% is about no effect); conditions: DPX-2 HepG2 CYP3A4-luciferase, 24 h; series mostly up to 92.3 µM
[20] = biological target: Thyroid hormone receptor beta (Homo sapiens) (UniProt P10828); assay: qHTS assay for small molecule antagonists of thyroid hormone receptor beta signaling (AID 588547; active means well fitted inhibition curve with a large enough effect in the signal ratio, with a control signal flat, not every such curve was filed as active; the % refers to the signal ratio;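 further: cells stimulated with 0.4 nM T3 agonist during compound exposure; on the % scale 0 is the no-effect control and ±100 the full control effect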); conditions: TR-UAS-bla HEK293, beta-lactamase ratio, antagonist mode, 18 h
How it was run: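 TR-UAS-bla GripTite HEK293 cells in 2% charcoal/dextran FBS medium were preincubated 4 h at 37 C, given compound (0.59 nM to 92 uM) plus 0.4 nM T3 (final) for 18 h, then CCF4 for 2 h at RT; Hill fit gave IC50.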

Chain of Retinoic acid receptor RXR-alpha (Homo sapiens) (P19793 whole entry, looked up): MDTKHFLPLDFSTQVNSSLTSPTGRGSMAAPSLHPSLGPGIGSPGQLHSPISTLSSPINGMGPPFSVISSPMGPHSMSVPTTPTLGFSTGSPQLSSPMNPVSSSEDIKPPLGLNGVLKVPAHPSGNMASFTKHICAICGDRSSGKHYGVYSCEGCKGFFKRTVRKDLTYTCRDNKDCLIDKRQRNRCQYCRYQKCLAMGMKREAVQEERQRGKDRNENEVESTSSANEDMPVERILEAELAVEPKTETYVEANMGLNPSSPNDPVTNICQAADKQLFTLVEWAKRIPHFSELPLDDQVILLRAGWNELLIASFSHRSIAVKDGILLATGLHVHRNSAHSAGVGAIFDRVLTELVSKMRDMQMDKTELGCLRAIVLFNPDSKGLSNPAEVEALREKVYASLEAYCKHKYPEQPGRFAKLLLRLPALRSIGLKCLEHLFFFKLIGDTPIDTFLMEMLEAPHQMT
Chain of Peroxisome proliferator-activated receptor gamma (Homo sapiens) (P37231 whole entry, looked up): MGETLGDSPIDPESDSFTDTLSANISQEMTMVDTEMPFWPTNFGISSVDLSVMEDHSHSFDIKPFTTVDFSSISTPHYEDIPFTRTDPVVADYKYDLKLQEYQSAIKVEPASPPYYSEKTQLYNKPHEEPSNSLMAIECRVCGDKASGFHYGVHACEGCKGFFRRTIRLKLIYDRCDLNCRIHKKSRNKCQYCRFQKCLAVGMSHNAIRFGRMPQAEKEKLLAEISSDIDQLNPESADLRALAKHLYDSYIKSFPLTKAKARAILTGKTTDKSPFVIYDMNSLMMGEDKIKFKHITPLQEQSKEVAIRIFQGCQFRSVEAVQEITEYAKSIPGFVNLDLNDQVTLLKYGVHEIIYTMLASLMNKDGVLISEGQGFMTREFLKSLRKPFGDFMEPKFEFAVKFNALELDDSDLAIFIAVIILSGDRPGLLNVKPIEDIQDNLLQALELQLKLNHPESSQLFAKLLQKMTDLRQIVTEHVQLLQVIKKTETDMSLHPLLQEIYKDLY
Chain of Nuclear receptor subfamily 1 group I member 2 (Rattus norvegicus) (Q9R1A7 whole entry, looked up): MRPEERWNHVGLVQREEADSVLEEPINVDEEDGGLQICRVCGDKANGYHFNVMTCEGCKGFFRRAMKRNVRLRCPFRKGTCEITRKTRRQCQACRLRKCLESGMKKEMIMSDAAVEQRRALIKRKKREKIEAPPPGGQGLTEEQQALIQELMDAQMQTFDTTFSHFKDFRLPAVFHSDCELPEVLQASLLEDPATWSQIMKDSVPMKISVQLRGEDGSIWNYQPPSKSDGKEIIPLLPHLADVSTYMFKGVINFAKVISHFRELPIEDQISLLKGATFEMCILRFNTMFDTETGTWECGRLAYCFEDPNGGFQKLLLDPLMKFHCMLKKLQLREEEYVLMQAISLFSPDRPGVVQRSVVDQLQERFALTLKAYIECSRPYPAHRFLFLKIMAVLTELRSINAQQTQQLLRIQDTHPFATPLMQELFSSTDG
Chain of Thyroid hormone receptor beta (Homo sapiens) (P10828 whole entry, looked up): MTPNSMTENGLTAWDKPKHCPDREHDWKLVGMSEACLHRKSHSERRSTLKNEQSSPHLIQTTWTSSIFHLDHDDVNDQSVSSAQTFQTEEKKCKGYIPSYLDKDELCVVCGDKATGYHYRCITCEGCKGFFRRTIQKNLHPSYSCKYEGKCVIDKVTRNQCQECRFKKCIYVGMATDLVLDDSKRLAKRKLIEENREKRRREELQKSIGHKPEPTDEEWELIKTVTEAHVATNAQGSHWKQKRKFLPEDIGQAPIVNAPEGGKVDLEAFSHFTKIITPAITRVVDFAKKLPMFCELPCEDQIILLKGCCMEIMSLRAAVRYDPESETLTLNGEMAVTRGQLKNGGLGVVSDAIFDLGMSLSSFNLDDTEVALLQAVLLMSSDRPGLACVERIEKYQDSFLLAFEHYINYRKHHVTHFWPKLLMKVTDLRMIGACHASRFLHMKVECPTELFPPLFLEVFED
Chain of Peroxisome proliferator-activated receptor alpha (Homo sapiens) (Q07869 whole entry, looked up): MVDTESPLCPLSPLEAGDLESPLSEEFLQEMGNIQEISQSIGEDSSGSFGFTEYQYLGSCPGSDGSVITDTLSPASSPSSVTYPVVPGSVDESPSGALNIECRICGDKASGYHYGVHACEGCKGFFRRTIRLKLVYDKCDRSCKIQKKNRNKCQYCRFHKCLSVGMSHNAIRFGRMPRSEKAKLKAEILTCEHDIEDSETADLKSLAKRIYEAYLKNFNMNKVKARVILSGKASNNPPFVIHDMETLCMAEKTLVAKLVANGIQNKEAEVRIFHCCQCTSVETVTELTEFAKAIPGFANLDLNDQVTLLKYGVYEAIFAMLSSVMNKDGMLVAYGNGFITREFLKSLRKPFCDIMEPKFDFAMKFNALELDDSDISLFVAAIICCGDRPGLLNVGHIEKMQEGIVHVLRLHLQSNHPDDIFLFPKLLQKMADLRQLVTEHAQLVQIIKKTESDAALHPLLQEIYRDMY
Chain of Glucocorticoid receptor (Homo sapiens) (P04150 whole entry, looked up): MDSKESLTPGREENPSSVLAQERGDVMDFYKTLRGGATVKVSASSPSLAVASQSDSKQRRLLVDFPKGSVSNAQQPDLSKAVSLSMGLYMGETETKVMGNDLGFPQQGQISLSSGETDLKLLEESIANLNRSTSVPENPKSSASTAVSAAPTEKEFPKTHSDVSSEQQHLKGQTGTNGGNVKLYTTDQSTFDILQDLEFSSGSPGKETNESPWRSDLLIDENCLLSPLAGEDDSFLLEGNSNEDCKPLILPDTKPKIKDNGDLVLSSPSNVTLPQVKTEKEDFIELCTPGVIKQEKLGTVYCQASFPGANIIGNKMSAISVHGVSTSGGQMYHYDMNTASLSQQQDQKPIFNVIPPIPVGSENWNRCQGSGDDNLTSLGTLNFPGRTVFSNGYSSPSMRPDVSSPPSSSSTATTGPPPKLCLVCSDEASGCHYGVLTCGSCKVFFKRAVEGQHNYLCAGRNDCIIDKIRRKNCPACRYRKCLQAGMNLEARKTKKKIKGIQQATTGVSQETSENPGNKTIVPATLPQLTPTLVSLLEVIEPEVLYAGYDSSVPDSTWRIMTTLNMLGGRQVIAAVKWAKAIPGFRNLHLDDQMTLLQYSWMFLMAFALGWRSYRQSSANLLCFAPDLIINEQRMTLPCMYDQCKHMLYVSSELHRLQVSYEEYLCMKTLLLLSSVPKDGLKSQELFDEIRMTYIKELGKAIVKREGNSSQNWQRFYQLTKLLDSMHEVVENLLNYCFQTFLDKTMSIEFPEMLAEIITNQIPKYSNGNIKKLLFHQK

COC(=O)C1CCC(C(=O)OC)CC1 (stereo unspecified)
36.1%: max response [1]
-4.14%: max response [4]
inactive: outcome [2] | Potency [3] | Potency [5] | Potency [6] | max response [8] -11.5% | activation [9] 8.46% | activation [10] -2.67% | activation [11] 0.798% | max response [12] 3.84% | Potency [13] | max response [14] -13.8% | Potency [15] | max response [16] 2.13%
-8.09%: max response [7]

COCCO
-8.45% and -6.73%: max response [7]
-5.91% and 1.76%: max response [4]
37%: max response [1]
inactive: activation [17] 2.41% and 1.59% | outcome [2] | Potency [3] | Potency [5] | max response [8] 16.3% and -4.97% | activation [9] 0.424% and -0.727% | activation [11] -1.11% and -0.165% | max response [12] -2.01% and -0.724% | Potency [13] | max response [18] -7.73% and 3.37% | max response [14] -2.14% and 3.11%

C=CCOC(=O)CC(C)C
inactive: activation [17] 0.929% | outcome [2] | Potency [5] | Potency [6] | max response [8] 1.64% | activation [10] -0.542% | activation [11] -1.24% | max response [12] -0.161% | Potency [13] | max response [18] -7.46% | max response [14] -9.09% | max response [16] -1.76% | outcome [19]
13%: max response [1]
-12.5%: max response [7]
-1.51%: max response [4]

C#CCOC(=O)[C@@H](C)Oc1ccc(Oc2ncc(Cl)cc2F)cc1
-4.05%: max response [7]
41.4%: max response [1]
inactive: outcome [2] | Potency [3] | Potency [5] | max response [8] -3.03% | activation [9] -3.45% | activation [11] -1.36% | max response [12] -0.41% | Potency [13] | max response [18] -3.32% | max response [14] -6.8% | max response [16] -2.33% | outcome [19]
-11.8%: max response [4]

c1ccc(B(c2ccccc2)c2ccccc2)cc1
3.4%: max response [7]
inactive: activation [17] -5.17% | outcome [2] | Potency [3] | Potency [5] | Potency [6] | max response [8] -24.3% | activation [9] -0.854% | activation [10] -3.07% | activation [11] 1.54% | max response [12] -0.443% | Potency [13] | max response [18] -1.71% | max response [14] -15.9% | Potency [15] | max response [16] 1.02%
7.43%: max response [4]
-3.44%: max response [1]

CCCN(CCC)c1c([N+](=O)[O-])cc(C(F)(F)F)c(N)c1[N+](=O)[O-]
-8.88%: max response [7]
inactive: activation [17] -4.44% | Potency [6] | max response [8] -37.1% | activation [11] 2.99% | Potency [13] | max response [18] -7.36% | max response [14] -20.5%
active: Potency [15] 50.1 µM

C=CC(=O)OCC(C)OCC(C)OCC(C)OC(=O)C=C (stereo unspecified)
-20.7%: max response [7]
-8.39%: max response [4]
inactive: activation [17] -17.2% | Potency [3] | Potency [5] | Potency [6] | max response [8] 10.6% | activity change % (negative = inhibition) [20] 0.874% | activation [9] 0.712% | activation [11] -0.0895% | max response [12] -2.39% | Potency [13] | max response [18] -8.01% | max response [14] -1.74% | Potency [15] | max response [16] -2.64% | outcome [19]
41.6%: max response [1]
